# Where “and” joins values, the source holds several entries; their conditions need not be identical. Equal entries are not always repeated. Inconclusive results are not listed. More than one record can exist for a structure, and the calls need not agree. Calls of active or inactive are those of the source. The calls were made as follows, unless noted: active = hit-call score of the fitted dose curve at least 0.9, where 1 is the maximum; inactive = score below 0.9.
# Assay: CCTE_Mundy_HCI_Cortical_Synap_Neur_Matur_NeuriteLength: CCTE's Synaptogenesis and Neurite Maturation Assay in rat cortical cells for Neurite Length, Mundy Lab (AID 2284214)
# Conditions: not given
# Method in brief: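 Rat primary cortical cultures, AraC added DIV 5, dosed DIV 7 through DIV 12 […]. Fixed, MAP2/synaptophysin immunostained with Hoechst; neurite length by high-content imaging, fitted in positive direction versus DMSO.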
Compound,outcome,AC50
Cn1cc[nH]c1=S,inactive,–
c1ccc2cc3ccccc3cc2c1,inactive,–
Nc1ccn([C@@H]2O[C@H](CO)[C@@H](O)[C@@H]2O)c(=O)n1,inactive,11.9 µM (active)
C[C@]12C=CC(=O)C=C1CC[C@H]1[C@@H]3C[C@@H](O)[C@](O)(C(=O)CO)[C@@]3(C)C[C@H](O)[C@@]12F,–,2.59 µM (active)
OC(Cn1cncn1)(Cn1cncn1)c1ccc(F)cc1F,inactive,–
NNC(=O)c1ccncc1,inactive,–
CCCC(CCC)C(=O)O,inactive,–
NC(=O)N1c2ccccc2C=Cc2ccccc21,inactive,–
COc1cc2c(c(OC)c1OC)-c1ccc(OC)c(=O)cc1[C@@H](NC(C)=O)CC2,–,0.0354 µM (active)

# Assay: CCTE_Mundy_HCI_Cortical_Synap_Neur_Matur_NeuriteSpotCountPerNeuron: CCTE's Synaptogenesis and Neurite Maturation Assay in rat cortical cells for Neurite Spot Count per Neuron Count, Mundy Lab (AID 2284215)
# Conditions: not given
# Method in brief: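 High-content imaging counts synaptophysin puncta along MAP2-labelled neurites per neuron after chemical exposure of rat cortical cells from DIV 7 to termination at DIV 12 (AraC added DIV 5). Loss of signal relative to DMSO.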
Compound,outcome,AC50
Cn1cc[nH]c1=S,inactive,–
c1ccc2cc3ccccc3cc2c1,inactive,–
Nc1ccn([C@@H]2O[C@H](CO)[C@@H](O)[C@@H]2O)c(=O)n1,inactive,12.4 µM (active)
C[C@]12C=CC(=O)C=C1CC[C@H]1[C@@H]3C[C@@H](O)[C@](O)(C(=O)CO)[C@@]3(C)C[C@H](O)[C@@]12F,–,3 µM (active)
OC(Cn1cncn1)(Cn1cncn1)c1ccc(F)cc1F,inactive,–
NNC(=O)c1ccncc1,inactive,–
CCCC(CCC)C(=O)O,inactive,–
NC(=O)N1c2ccccc2C=Cc2ccccc21,inactive,–
COc1cc2c(c(OC)c1OC)-c1ccc(OC)c(=O)cc1[C@@H](NC(C)=O)CC2,–,0.0297 µM (active)

# Assay: TAMU_PeakParms_SingleDonor1434_Chronotropy: Texas A&M University (TAMU) 1.5-hr Human Induced Pluripotent Stem Cell (iPSC)-derived Cardiomyocytes Calcium (Ca+2) Flux Assay for Cardiotoxicity: Chronotropy (changes in peak frequency) (AID 2284217)
# Conditions: actives raise or lower the signal
# Method in brief: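 Beat frequency of single-donor iPSC cardiomyocytes was recorded through a calcium-sensitive dye 1.5 hours after exposure to four concentrations up to 100 uM. An EC05 point of departure was derived.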
Compound,outcome,AC50
CC(C)C(=O)Nc1ccc([N+](=O)[O-])c(C(F)(F)F)c1,inactive,–
c1ccc2cc3ccccc3cc2c1,–,20.2 µM (active)
CCCC(CCC)C(=O)O,inactive,–
c1ccc2c(c1)-c1cccc3c1c-2cc1ccccc13,–,4.53 µM (active)
COc1cc2c(c(OC)c1OC)-c1ccc(OC)c(=O)cc1[C@@H](NC(C)=O)CC2,inactive,–
OC[C@H]1O[C@@](CO)(O[C@H]2O[C@H](CO)[C@@H](O)[C@H](O)[C@H]2O)[C@@H](O)[C@@H]1O,inactive,–
CCN(CC)C(=S)SSC(=S)N(CC)CC,–,8.82 µM (active)

# Assay: CCTE_Mundy_HCI_Cortical_Synap_Neur_Matur_SynapseCount: CCTE's Synaptogenesis and Neurite Maturation Assay in rat cortical cells for Synapse Count, Mundy Lab (AID 2284218)
# Conditions: not given
# Method in brief: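 Rat primary cortical cultures, AraC at DIV 5, chemical dosing DIV 7 to DIV 12 (288.33 h). Fixed cells stained for MAP2, synaptophysin and Hoechst; synapses per neuron counted by high-content imaging, loss of signal versus DMSO.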
Compound,outcome,AC50
Cn1cc[nH]c1=S,inactive,–
c1ccc2cc3ccccc3cc2c1,inactive,–
Nc1ccn([C@@H]2O[C@H](CO)[C@@H](O)[C@@H]2O)c(=O)n1,inactive,12.4 µM (active)
C[C@]12C=CC(=O)C=C1CC[C@H]1[C@@H]3C[C@@H](O)[C@](O)(C(=O)CO)[C@@]3(C)C[C@H](O)[C@@]12F,–,4.2 µM (active)
OC(Cn1cncn1)(Cn1cncn1)c1ccc(F)cc1F,inactive,–
NNC(=O)c1ccncc1,inactive,–
CCCC(CCC)C(=O)O,inactive,–
NC(=O)N1c2ccccc2C=Cc2ccccc21,inactive,–
COc1cc2c(c(OC)c1OC)-c1ccc(OC)c(=O)cc1[C@@H](NC(C)=O)CC2,–,0.0302 µM (active)

# Assay: CCTE_Mundy_HCI_hN2_NOG_NeuriteCount: CCTE's Neurite Outgrowth Assay in human hN2 cells for Neurite Count, Mundy Lab (AID 2284219; active = hit-call score of the fitted dose curve at least 0.9, where 1 is the maximum)
# Conditions: not given
# Method in brief: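 In this morphology assay, hNP1-derived neurons received test chemical 2 h post-plating and were fixed two days later in warm paraformaldehyde/sucrose containing Hoechst 33342. Neurites, labelled by rabbit anti-βIII-tubulin (1:800) and Alexa Fluor-488 (1:500), were counted automatically.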
Compound,outcome,AC50
OC(Cn1cncn1)(Cn1cncn1)c1ccc(F)cc1F,inactive,–
NNC(=O)c1ccncc1,inactive,–
CCCC(CCC)C(=O)O,inactive,–
NC(=O)N1c2ccccc2C=Cc2ccccc21,inactive,–
COc1cc2c(c(OC)c1OC)-c1ccc(OC)c(=O)cc1[C@@H](NC(C)=O)CC2,–,0.00966 µM (active)

# Assay: CCTE_Mundy_HCI_hN2_NOG_NeuriteLength: CCTE's Neurite Outgrowth Assay in human hN2 cells for Neurite Length, Mundy Lab (AID 2284220; active = hit-call score of the fitted dose curve at least 0.9, where 1 is the maximum)
# Conditions: not given
# Method in brief: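 Plate hNP1-derived neurons, then add chemical 2 h later as a 1/10 dilution. Stain with anti-βIII-tubulin then Alexa Fluor-488 secondary, and image automatically to measure neurite length.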
Compound,outcome,AC50
OC(Cn1cncn1)(Cn1cncn1)c1ccc(F)cc1F,inactive,–
NNC(=O)c1ccncc1,inactive,–
CCCC(CCC)C(=O)O,inactive,–
NC(=O)N1c2ccccc2C=Cc2ccccc21,inactive,–
COc1cc2c(c(OC)c1OC)-c1ccc(OC)c(=O)cc1[C@@H](NC(C)=O)CC2,–,0.00931 µM (active)

# Assay: CCTE_Mundy_HCI_hN2_NOG_NeuronCount: CCTE's Neurite Outgrowth Assay in human hN2 cells for Neuron Count, Mundy Lab (AID 2284221; active = hit-call score of the fitted dose curve at least 0.9, where 1 is the maximum)
# Conditions: not given
# Method in brief: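 Read-out is the number of betaIII-tubulin-positive neurons imaged by automated high-content analysis, with DMSO as negative control.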
Compound,outcome,AC50
CCCC(CCC)C(=O)O,inactive,–
NC(=O)N1c2ccccc2C=Cc2ccccc21,inactive,–
COc1cc2c(c(OC)c1OC)-c1ccc(OC)c(=O)cc1[C@@H](NC(C)=O)CC2,–,0.0262 µM (active)

# Assay: CCTE_Mundy_HCI_Cortical_Synap_Neur_Matur_NeuriteCount: CCTE's Synaptogenesis and Neurite Maturation Assay in rat cortical cells for Neurite Count, Mundy Lab (AID 2284222);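 as to outcome: exposure from day 7 to day 12 in vitro with readout at day 12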
# Conditions: not given
# Method in brief: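 Chemical exposure runs DIV 7–12 in rat cortical cultures, glia suppressed by AraC at DIV 5; measurement is at DIV 12. Imaging-derived neurite counts are fitted against DMSO baseline.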
Compound,outcome,AC50
Cn1cc[nH]c1=S,inactive,–
c1ccc2cc3ccccc3cc2c1,inactive,–
Nc1ccn([C@@H]2O[C@H](CO)[C@@H](O)[C@@H]2O)c(=O)n1,–,12.6 µM (active) and 15 µM (active)
C[C@]12C=CC(=O)C=C1CC[C@H]1[C@@H]3C[C@@H](O)[C@](O)(C(=O)CO)[C@@]3(C)C[C@H](O)[C@@]12F,–,18.8 µM (active)
OC(Cn1cncn1)(Cn1cncn1)c1ccc(F)cc1F,inactive,–
NNC(=O)c1ccncc1,inactive,–
CCCC(CCC)C(=O)O,inactive,–
NC(=O)N1c2ccccc2C=Cc2ccccc21,inactive,–
COc1cc2c(c(OC)c1OC)-c1ccc(OC)c(=O)cc1[C@@H](NC(C)=O)CC2,–,0.44 µM (active)

# Assay: CCTE_Mundy_HCI_Cortical_Synap_Neur_Matur_CellBodySpotCount: CCTE's Synaptogenesis and Neurite Maturation Assay in rat cortical cells for Cell Body Spot Count, Mundy Lab (AID 2284223)
# Conditions: not given
# Method in brief: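 High-content imaging counts synaptophysin puncta on neuronal cell bodies per neuron after MAP2/synaptophysin immunostaining. Rat primary cortical cells, glia arrested with AraC at DIV 5, were exposed DIV 7–12; signal decrease measured against DMSO.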
Compound,outcome,AC50
Cn1cc[nH]c1=S,inactive,–
c1ccc2cc3ccccc3cc2c1,inactive,–
Nc1ccn([C@@H]2O[C@H](CO)[C@@H](O)[C@@H]2O)c(=O)n1,inactive,11.7 µM (active)
C[C@]12C=CC(=O)C=C1CC[C@H]1[C@@H]3C[C@@H](O)[C@](O)(C(=O)CO)[C@@]3(C)C[C@H](O)[C@@]12F,–,15 µM (active)
OC(Cn1cncn1)(Cn1cncn1)c1ccc(F)cc1F,inactive,–
NNC(=O)c1ccncc1,inactive,–
CCCC(CCC)C(=O)O,inactive,–
NC(=O)N1c2ccccc2C=Cc2ccccc21,inactive,–
COc1cc2c(c(OC)c1OC)-c1ccc(OC)c(=O)cc1[C@@H](NC(C)=O)CC2,–,0.0427 µM (active)

# Reference: PubChem BioAssay (EPA / NIEHS)
